Results published in PubChem BioAssay (NCI).
The panel holds about 83,000 compounds, 20% with a hit somewhere; the sample as a whole holds those more often.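 Negative percent growth values reflect cell death: -40 means 40% of the cells present at the start died, and -100 means all died.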 Calls of active or inactive are those of the source. Rule for the calls: active = growth percent below 10; inactive = the rest.

Experiments:
Test in all cases: NCI-60 one-dose screen, 48 h (100 = growth as untreated, 0 = no growth, -100 = all killed)
Settings in all cases: 10 µM unless noted
NCI-H23 lung = tested on: NCI-H23 lung
NCI-H226 lung = tested on: NCI-H226 lung
NCI-H322M lung = tested on: NCI-H322M lung
HOP-62 NSCLC = tested on: HOP-62 NSCLC
NCI-H460 lung = tested on: NCI-H460 lung
HOP-92 NSCLC = tested on: HOP-92 NSCLC
NCI-H522 lung = tested on: NCI-H522 lung
A549/ATCC NSCLC = tested on: A549/ATCC NSCLC
786-0 renal = tested on: 786-0 renal
COLO 205 colon = tested on: COLO 205 colon
DU-145 prostate = tested on: DU-145 prostate
K-562 leukemia = tested on: K-562 leukemia
MALME-3M melanoma = tested on: MALME-3M melanoma
MDA-MB-231 breast = tested on: MDA-MB-231 breast
RXF 393 renal = tested on: RXF 393 renal
SF-268 CNS = tested on: SF-268 CNS
SF-295 CNS = tested on: SF-295 CNS
SF-539 CNS = tested on: SF-539 CNS
UACC-257 melanoma = tested on: UACC-257 melanoma
M14 melanoma = tested on: M14 melanoma

Measured: growth

CCOC(=O)NNc1nncc2ccccc12
inactive: NCI-H23 lung 95.4% | NCI-H226 lung 104% | NCI-H322M lung 102% | HOP-62 NSCLC 102% | NCI-H460 lung 110% | HOP-92 NSCLC 95.1% | NCI-H522 lung 103% | A549/ATCC NSCLC 104% | 786-0 renal 99.1% | COLO 205 colon 105% | DU-145 prostate 115% | K-562 leukemia 81.9% | MALME-3M melanoma 99.5% | MDA-MB-231 breast 101% | RXF 393 renal 109% | SF-268 CNS 107% | SF-295 CNS 103% | SF-539 CNS 108% | UACC-257 melanoma 93.3% | M14 melanoma 108%

O=C1OC(N(Cc2ccc(Cl)cc2)c2ccccc2)c2ccccc21 (stereo not given)
inactive: NCI-H23 lung 99.7% | NCI-H226 lung 92.9% | NCI-H322M lung 89.6% | HOP-62 NSCLC 88.9% | NCI-H460 lung 111% | HOP-92 NSCLC 100% | NCI-H522 lung 65.8% | A549/ATCC NSCLC 90.5% | 786-0 renal 91% | COLO 205 colon 104% | DU-145 prostate 109% | K-562 leukemia 87% | MALME-3M melanoma 104% | MDA-MB-231 breast 84.8% | RXF 393 renal 125% | SF-268 CNS 105% | SF-295 CNS 104% | SF-539 CNS 99.7% | UACC-257 melanoma 105% | M14 melanoma 104%

Nc1nc(-c2cc3c(cc2Cl)NC(=O)/C3=C/c2ccccc2)cs1
active: K-562 leukemia 3.89%
inactive: NCI-H23 lung 56.5% | NCI-H226 lung 71.8% | NCI-H322M lung 70.1% | HOP-62 NSCLC 78.6% | NCI-H460 lung 56.8% | HOP-92 NSCLC 81.2% | NCI-H522 lung 27.5% | A549/ATCC NSCLC 61.5% | 786-0 renal 83.9% | COLO 205 colon 81.3% | DU-145 prostate 51.6% | MALME-3M melanoma 97.1% | MDA-MB-231 breast 37.3% | RXF 393 renal 63.3% | SF-268 CNS 52.1% | SF-295 CNS 70% | SF-539 CNS 81.5% | UACC-257 melanoma 80.1% | M14 melanoma 60.6%

COc1ccc(/C=C/C(=O)c2ccc(-n3cc(CN4CCN(c5cc6c(cc5F)c(=O)c(C(=O)O)cn6C5CC5)CC4)nn3)cc2)cc1OC
active: K-562 leukemia 7.81% | RXF 393 renal 4.51% | SF-539 CNS 7.09%
inactive: NCI-H23 lung 50.6% | NCI-H226 lung 32.4% | NCI-H322M lung 52.6% | HOP-62 NSCLC 38.7% | NCI-H460 lung 53.1% | HOP-92 NSCLC 81.6% | NCI-H522 lung 49.5% | A549/ATCC NSCLC 15.7% | 786-0 renal 43.7% | COLO 205 colon 60.9% | DU-145 prostate 45.8% | MALME-3M melanoma 57.5% | MDA-MB-231 breast 55.4% | SF-268 CNS 59.5% | SF-295 CNS 67.5% | UACC-257 melanoma 62% | M14 melanoma 28.2%

COc1ccc(-c2nn(-c3ccc(NC(=O)c4cc(C(F)(F)F)cc(C(F)(F)F)c4)cc3)cc2-c2ccncc2)cc1Cl
active: RXF 393 renal -6.8%
inactive: NCI-H23 lung 72.1% | NCI-H226 lung 91.1% | NCI-H322M lung 87.4% | HOP-62 NSCLC 67% | NCI-H460 lung 57.7% | HOP-92 NSCLC 48.7% | NCI-H522 lung 71.2% | A549/ATCC NSCLC 59.5% | 786-0 renal 44.1% | COLO 205 colon 85.6% | DU-145 prostate 76.7% | K-562 leukemia 29% | MALME-3M melanoma 95.1% | MDA-MB-231 breast 49.3% | SF-268 CNS 68.7% | SF-295 CNS 33.1% | SF-539 CNS 67.7% | UACC-257 melanoma 78.8% | M14 melanoma 40.1%

CCCCOc1c(N)cc(Cl)cc1C(=O)OCCN(CC)CC
inactive: NCI-H23 lung 104% | NCI-H226 lung 94.1% | NCI-H322M lung 86% | HOP-62 NSCLC 91.8% | NCI-H460 lung 108% | HOP-92 NSCLC 89.6% | NCI-H522 lung 53.1% | A549/ATCC NSCLC 86.5% | 786-0 renal 92.8% | COLO 205 colon 115% | DU-145 prostate 116% | K-562 leukemia 83.9% | MALME-3M melanoma 102% | MDA-MB-231 breast 101% | RXF 393 renal 125% | SF-268 CNS 98.6% | SF-295 CNS 101% | SF-539 CNS 104% | UACC-257 melanoma 78.3% | M14 melanoma 107%

COc1cc(NC(=O)C#Cc2ccccc2)c(OC)cc1Cl
inactive: NCI-H23 lung 57.8% | NCI-H226 lung 64.7% | NCI-H322M lung 93.2% | HOP-62 NSCLC 77.6% | NCI-H460 lung 17.8% | HOP-92 NSCLC 78.5% | NCI-H522 lung 39.2% | A549/ATCC NSCLC 59.5% | 786-0 renal 35.1% | COLO 205 colon 64.6% | DU-145 prostate 83.6% | K-562 leukemia 20.6% | MALME-3M melanoma 61.4% | MDA-MB-231 breast 26.6% | RXF 393 renal 83.5% | SF-268 CNS 39.8% | SF-295 CNS 75.1% | SF-539 CNS 66.6% | UACC-257 melanoma 89.2% | M14 melanoma 49.8%

COc1cc(CN(c2ccc(Cl)cc2)C2OC(=O)c3ccccc32)cc(OC)c1OC (stereo not given)
inactive: NCI-H23 lung 77.2% | NCI-H226 lung 78.9% | NCI-H322M lung 88.8% | HOP-62 NSCLC 44.8% | NCI-H460 lung 57.4% | HOP-92 NSCLC 69.1% | NCI-H522 lung 35% | A549/ATCC NSCLC 39.7% | 786-0 renal 71% | COLO 205 colon 61.9% | DU-145 prostate 83.7% | K-562 leukemia 15.8% | MALME-3M melanoma 64.3% | MDA-MB-231 breast 67.1% | RXF 393 renal 82.7% | SF-268 CNS 67.8% | SF-295 CNS 71.5% | SF-539 CNS 60.2% | UACC-257 melanoma 74.7% | M14 melanoma 34.8%
